Assay [1] in a line: qHTS for differential inhibitors of proliferation of Plasmodium falciparum line 7G8 (AID 1815;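 note: potency is the fitted concentration of half-maximal effect; parasite growth measured after three days of incubation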). (In general: qHTS replaces the single test concentration by a dilution series.)
Assay [2] can be described thus: qHTS for differential inhibitors of proliferation of Plasmodium falciparum line GB4 (AID 1816).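 Note: potency is the fitted concentration of half-maximal effect; parasite growth measured after 72 h incubation.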 The settings on record: Potency: Plasmodium falciparum GB4 proliferation inhibition.
Assay [3] can be described thus: qHTS for differential inhibitors of proliferation of Plasmodium falciparum line 3D7 (AID 1876). Note: potency is the fitted concentration of half-maximal effect.
A short description of assay [4]: qHTS for differential inhibitors of proliferation of Plasmodium falciparum line D10 (AID 1877).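 Note: potency is the fitted concentration of half-maximal effect; parasites grown with compound for 72 h before DNA staining.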
A short description of assay [5]: qHTS for differential inhibitors of proliferation of Plasmodium falciparum line W2 (AID 1883).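 Note: potency is the fitted concentration of half-maximal effect; parasites grown with compound for 72 h before lysis and staining.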 The settings on record: Potency: Plasmodium falciparum W2 proliferation inhibition.
Assay [6] can be described thus: qHTS for differential inhibitors of proliferation of Plasmodium falciparum line HB3 (AID 1886).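 Note: potency is the fitted concentration of half-maximal effect; parasites grown with compound for 72 h before SYBR Green readout.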 The settings on record: Potency: Plasmodium falciparum HB3 proliferation inhibition.
Assay [7] concerns the target Ferritin light chain (Equus caballus) (UniProt P02791). The experiment in a line: qHTS Validation Assay for Identification of Novel General Anesthetics (AID 2323). Note: series mostly up to about 77 µM; % is set by controls: 0 for no effect and ±100 for the full control effect. In a few lines: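 Apoferritin from horse spleen (10 uM) was mixed with 1-aminoanthracene at 50% saturation in PBS, then compounds were added. After 10 min at room temperature, fluorescence was read (ex 380 nm, em 535 nm) and normalized to free-probe and complex controls.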

Assay [8] has as its target ATP-dependent DNA helicase Q1 (Homo sapiens) (UniProt P46063). The experiment in a line: qHTS Validation Assay for Inhibitors of RecQ-Like Dna Helicase 1 (RECQ1) (AID 2353).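 Note: plate controls were DMSO vehicle for no effect and enzyme-free control for full effect.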 The gist of the method: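 RECQ1T1 50 nM; forked duplex (20 bp + 30-nt ss tails) 200 nM, ATP 2 mM final; pH 8.0, 2 mM MgCl2, 2.5 ug/ml poly(dI-dC); 15 min compound preincubation; discontinuous kinetic read over 2 h at RT.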

The nature of assay [9]: Validation screen for small molecules that induce DNA re-replication in MCF 10A normal breast cells (AID 463097). Note: 0% is about no effect; nearly all actives have a fitted effect of over 60% in size. The gist of the method: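 DNA re-replication was detected as a rise in nuclei with elevated Hoechst fluorescence after a 48 hr compound exposure of MCF 10A cells at 37 C.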
Assay [10] is described as follows: Quantitative high throughput screen for delayed death inhibitors of the malarial parasite plastid, 96 hour incubation (AID 488745). Note: potency is the fitted concentration of half-maximal effect; nearly all actives have a fitted effect of over 70% in size. In a few lines:
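Decreased firefly luciferase luminescence indicates inhibited growth of reporter-integrated P. falciparum after two generations (96 h, 37 C, 5% CO2). Infected erythrocytes at 0.1% parasitemia, 2% hematocrit, in Albumax-supplemented RPMI 1640.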

A short description of assay [11]: Quantitative high throughput screen for delayed death inhibitors of the malarial parasite plastid, 48 hour incubation (AID 488752). Note: potency is the fitted concentration of half-maximal effect; nearly all actives have a fitted effect of over 65% in size. In a few lines:
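One-generation (48 h) growth assay: a decrease in luciferase signal from an integrated reporter in P. falciparum-infected red cells (0.1% parasitemia, 2% hematocrit) after compound exposure at 37 C indicates parasite inhibition.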

For assay [12], the target named is M-phase phosphoprotein 8 (Homo sapiens) (UniProt Q99549). The experiment in a line: qHTS Validation Assay for Inhibitors for MPP8 Chromodomain Interactions with Methylated Histone Tails (AID 488949).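 Note: AlphaScreen signal from MPP8 chromodomain bound to biotinylated H3K9me3 peptide; top concentration of the series differs between compounds; % is set by controls: 0 for no effect and ±100 for the full control effect; nearly all actives have a fitted effect of over 55% in size.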 In a few lines: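 Disruption of the preformed MPP8–trimethyl-H3K9 peptide complex (both 50 nM, 30 min, RT) is measured after 30 min compound exposure, using AlphaScreen proximity beads; aurintricarboxylic acid titration serves as plate control.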

Assay [13] deals with Transient receptor potential cation channel subfamily V member 1 (Homo sapiens) (UniProt Q8NER1). The experiment in a line: HTS Assay for Compounds that Act as Enhancers of the Vanilloid Receptor 1 (AID 488979). Note: 0% is about no effect. The gist of the method: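 Calcium influx kinetics via Fluo-8 (480/520 nm) in TRPV1-expressing cells, 2000/well cultured overnight at 35.5C. Compound-alone read 3 min (agonist phase), followed by EC20 capsaicin challenge for 2 min (enhancer phase).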

The target in assay [14] is Thyrotropin receptor (Homo sapiens) (UniProt P16473). In words: qHTS Assay for Antagonists of the Thyroid Stimulating Hormone Receptor (AID 488980). Note: series mostly up to about 58 µM; 0% is about no effect. The gist of the method: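 Cells expressing human TSHR (HEK293) are dispensed in HBSS/HEPES containing 70 uM RO 20-1724, compound is added, then TSH at EC80 (4 nM final). Antibody in lysis buffer follows, 30 minutes at room temperature before HTRF detection.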

Assay [15] has as its target Thyrotropin-releasing hormone receptor (Homo sapiens) (UniProt P34981). The experiment in a line: qHTS for Small Molecule Agonists and Allosteric Enhancers of Human TRH Receptor: Validation Screen for Agonists (AID 493127;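 active = calcium activation more than 3 SD above the typical response in the agonist read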;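 note: intracellular calcium rise by fluo-8 fluorescence before TRH EC20 addition; 0% is about no effect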). The note with it: TRH receptor agonist cell assay; at 2 µM; hits give high values. In a few lines:
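Compound-evoked intracellular calcium release in fluo-8-loaded TRHR cells, read kinetically on FDSS (Ex 480/Em 530, 1 s/cycle) after 23 nL pintool transfer. Agonist phase preceded 10 nM TRH EC20 addition.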

Assay [16] deals with Galactokinase (Homo sapiens) (UniProt P51570). The experiment in a line: qHTS Validation Assay for Inhibitors of Human Galactokinase (GALK) (AID 493189). Note: 0% is about no effect. The gist of the method: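 Compounds were pin-transferred into ATP buffer, then GALK-galactose mix was added (final 5 nM enzyme, 100 uM galactose, 35 uM ATP). After 1 h at room temperature, remaining ATP was measured luminescently.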

The nature of assay [17]: Validation screen for small molecules that induce DNA re-replication in SW480 colon adenocarcinoma cells (AID 504364). Note: 0% is about no effect. The gist of the method:
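Image-based DNA content read-out: Hoechst stain 40 min, total nuclear fluorescence intensity (ex 405 nm, em 500-530 nm) after 48 h compound exposure of 250 SW480 cells/well at 37 C, 5% CO2, versus DMSO vehicle.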

The target in assay [18] is DNA dC->dU-editing enzyme APOBEC-3G (Homo sapiens) (UniProt Q9HC16). In words: qHTS for inhibitors of Vif-A3G interactions: Validation (AID 588379). Note: 0% is about no effect. In a few lines: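 Yellow fluorescence (Ex 488, Em 500-530) of Vif-coexpressing HeLa A3G-eYFP cells, scanned by Acumen cytometer, reports blocked A3G degradation. Cells plated at 700/well overnight at 37 deg C before compound addition, then a further overnight compound incubation at 37 deg C.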

Assay [19] addresses Voltage-gated inwardly rectifying potassium channel KCNH2 (Homo sapiens) (UniProt Q12809). In words: qHTS Assay for Small Molecule Inhibitors of the Human hERG Channel Activity (AID 588834).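 Note: U2OS cells transduced with hERG by BacMam; top concentration of the series differs between compounds; % is set by controls: 0 for no effect and ±100 for the full control effect; lower thallium flux fluorescence means stronger hERG block; nearly all actives have a fitted effect of over 50% in size.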 In a few lines:
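Cells were infected with hERG-BacMam virus for 4 hrs at room temperature, grown overnight, then seeded at 2000/well. After dye loading and roughly 10 min compound treatment, thallium influx was triggered and fluorescence recorded.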

Assay [20] has as its system Zika virus NS2B-NS3 protease. The experiment in a line: Primary screen GU AMC qHTS for Zika virus inhibitors (AID 1347154).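 Note: 0% = no-inhibitor control and -100% = no-enzyme control; nearly all actives have a fitted effect of over 70% in size.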 The gist of the method: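 Fluorogenic AMC-substrate cleavage by noncovalent NS2B-NS3 protease complex (25 nM, pH 8.0 Tris buffer with Tween 20) followed for 15 minutes at room temperature (~20% conversion). Percent inhibition from ex340/em450 signal change, fitted by 4-parameter Hill equation.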

A short description of assay [21]: Primary qHTS for small molecule stabilizers of the endoplasmic reticulum resident proteome: Secreted ER Calcium Modulated Protein (SERCaMP) assay (AID 1508630). Note: % is set by controls: 0 for no effect and ±100 for the full control effect. In a few lines: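 The SH-SY5Y reporter protocol was run at 3 concentrations up to 38.3 uM (primary) or 11 concentrations (follow-up): 16 h compound, 100 nM thapsigargin for 4 h, then extracellular luciferase luminescence.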

A number with no mark means an inactive call. Inconclusive results are not listed. Activity calls are given as the source filed them. Unless noted, calls come from the whole dose curve; as a rule, active = well fitted curve in the direction sought with a large enough effect; inconclusive = small, poorly fitted or top-dose-only effect, or another doubt; inactive = no such curve, though single readings can be large; an effect the other way counts as inactive or inconclusive.

Chain of Transient receptor potential cation channel subfamily V member 1 (Homo sapiens) (Q8NER1 whole entry, looked up): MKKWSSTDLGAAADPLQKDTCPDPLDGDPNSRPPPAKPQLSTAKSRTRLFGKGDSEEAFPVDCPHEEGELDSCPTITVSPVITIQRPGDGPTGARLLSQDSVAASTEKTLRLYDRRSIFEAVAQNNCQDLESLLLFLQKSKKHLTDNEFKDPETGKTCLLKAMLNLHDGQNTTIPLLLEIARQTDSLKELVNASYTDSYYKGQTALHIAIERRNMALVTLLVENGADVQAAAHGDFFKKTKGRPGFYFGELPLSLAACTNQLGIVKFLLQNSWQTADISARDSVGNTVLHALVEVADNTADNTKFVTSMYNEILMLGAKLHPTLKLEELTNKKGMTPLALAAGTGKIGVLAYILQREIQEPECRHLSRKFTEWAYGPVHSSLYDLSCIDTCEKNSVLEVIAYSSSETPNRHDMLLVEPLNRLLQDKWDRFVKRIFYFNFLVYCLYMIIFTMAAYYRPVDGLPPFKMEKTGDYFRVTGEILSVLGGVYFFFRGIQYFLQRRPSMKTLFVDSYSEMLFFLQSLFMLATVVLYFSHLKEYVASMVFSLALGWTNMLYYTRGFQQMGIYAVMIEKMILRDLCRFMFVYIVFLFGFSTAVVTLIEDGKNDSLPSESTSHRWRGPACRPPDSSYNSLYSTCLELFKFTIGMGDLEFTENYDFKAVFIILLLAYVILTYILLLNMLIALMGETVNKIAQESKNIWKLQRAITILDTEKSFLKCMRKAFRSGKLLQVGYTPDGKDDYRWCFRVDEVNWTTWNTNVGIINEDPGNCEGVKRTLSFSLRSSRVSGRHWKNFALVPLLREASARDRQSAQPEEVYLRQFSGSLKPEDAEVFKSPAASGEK
Chain of Galactokinase (Homo sapiens) (P51570 whole entry, looked up): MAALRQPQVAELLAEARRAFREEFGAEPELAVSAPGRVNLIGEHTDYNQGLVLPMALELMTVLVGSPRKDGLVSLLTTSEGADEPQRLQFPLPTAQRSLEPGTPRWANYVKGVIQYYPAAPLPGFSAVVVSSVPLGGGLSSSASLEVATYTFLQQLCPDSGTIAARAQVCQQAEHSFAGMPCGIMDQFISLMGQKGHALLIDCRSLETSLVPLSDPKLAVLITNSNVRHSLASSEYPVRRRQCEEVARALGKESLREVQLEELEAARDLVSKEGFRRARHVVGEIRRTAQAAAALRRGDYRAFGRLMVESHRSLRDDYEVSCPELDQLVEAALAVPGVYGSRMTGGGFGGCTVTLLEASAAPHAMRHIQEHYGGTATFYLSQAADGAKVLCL
Chain of Thyrotropin-releasing hormone receptor (Homo sapiens) (P34981 whole entry, looked up): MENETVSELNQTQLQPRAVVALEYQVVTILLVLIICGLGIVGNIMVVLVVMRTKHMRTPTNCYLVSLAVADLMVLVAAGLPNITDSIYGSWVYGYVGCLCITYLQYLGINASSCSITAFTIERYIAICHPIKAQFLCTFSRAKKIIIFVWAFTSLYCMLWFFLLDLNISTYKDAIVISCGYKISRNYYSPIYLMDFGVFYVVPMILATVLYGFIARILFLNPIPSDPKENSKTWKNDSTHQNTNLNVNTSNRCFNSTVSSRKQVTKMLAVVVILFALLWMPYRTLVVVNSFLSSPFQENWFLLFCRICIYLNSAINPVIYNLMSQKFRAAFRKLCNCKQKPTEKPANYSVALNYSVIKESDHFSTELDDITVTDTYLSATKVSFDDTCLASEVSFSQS
Chain of Thyrotropin receptor (Homo sapiens) (P16473 whole entry, looked up): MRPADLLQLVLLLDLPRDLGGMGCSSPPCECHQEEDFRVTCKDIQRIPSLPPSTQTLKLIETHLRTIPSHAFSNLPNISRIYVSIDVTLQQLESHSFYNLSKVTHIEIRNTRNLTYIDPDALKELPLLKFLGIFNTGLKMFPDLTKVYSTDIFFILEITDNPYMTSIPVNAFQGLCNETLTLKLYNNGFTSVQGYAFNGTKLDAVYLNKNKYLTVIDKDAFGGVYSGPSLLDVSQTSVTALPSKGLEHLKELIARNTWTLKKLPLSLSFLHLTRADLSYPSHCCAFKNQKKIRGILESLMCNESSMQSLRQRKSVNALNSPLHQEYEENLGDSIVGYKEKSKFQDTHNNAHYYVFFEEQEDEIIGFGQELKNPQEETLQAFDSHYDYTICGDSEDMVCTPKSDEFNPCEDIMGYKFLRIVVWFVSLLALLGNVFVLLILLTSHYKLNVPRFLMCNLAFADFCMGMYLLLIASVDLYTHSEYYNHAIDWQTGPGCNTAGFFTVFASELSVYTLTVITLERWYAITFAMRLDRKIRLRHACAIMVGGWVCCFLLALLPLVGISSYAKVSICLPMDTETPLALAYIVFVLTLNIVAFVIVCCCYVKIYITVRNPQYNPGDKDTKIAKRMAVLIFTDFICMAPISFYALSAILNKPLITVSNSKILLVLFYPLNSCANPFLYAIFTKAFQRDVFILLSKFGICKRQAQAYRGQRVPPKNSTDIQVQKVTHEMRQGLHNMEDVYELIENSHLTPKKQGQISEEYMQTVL
Chain of Voltage-gated inwardly rectifying potassium channel KCNH2 (Homo sapiens) (Q12809 whole entry, looked up): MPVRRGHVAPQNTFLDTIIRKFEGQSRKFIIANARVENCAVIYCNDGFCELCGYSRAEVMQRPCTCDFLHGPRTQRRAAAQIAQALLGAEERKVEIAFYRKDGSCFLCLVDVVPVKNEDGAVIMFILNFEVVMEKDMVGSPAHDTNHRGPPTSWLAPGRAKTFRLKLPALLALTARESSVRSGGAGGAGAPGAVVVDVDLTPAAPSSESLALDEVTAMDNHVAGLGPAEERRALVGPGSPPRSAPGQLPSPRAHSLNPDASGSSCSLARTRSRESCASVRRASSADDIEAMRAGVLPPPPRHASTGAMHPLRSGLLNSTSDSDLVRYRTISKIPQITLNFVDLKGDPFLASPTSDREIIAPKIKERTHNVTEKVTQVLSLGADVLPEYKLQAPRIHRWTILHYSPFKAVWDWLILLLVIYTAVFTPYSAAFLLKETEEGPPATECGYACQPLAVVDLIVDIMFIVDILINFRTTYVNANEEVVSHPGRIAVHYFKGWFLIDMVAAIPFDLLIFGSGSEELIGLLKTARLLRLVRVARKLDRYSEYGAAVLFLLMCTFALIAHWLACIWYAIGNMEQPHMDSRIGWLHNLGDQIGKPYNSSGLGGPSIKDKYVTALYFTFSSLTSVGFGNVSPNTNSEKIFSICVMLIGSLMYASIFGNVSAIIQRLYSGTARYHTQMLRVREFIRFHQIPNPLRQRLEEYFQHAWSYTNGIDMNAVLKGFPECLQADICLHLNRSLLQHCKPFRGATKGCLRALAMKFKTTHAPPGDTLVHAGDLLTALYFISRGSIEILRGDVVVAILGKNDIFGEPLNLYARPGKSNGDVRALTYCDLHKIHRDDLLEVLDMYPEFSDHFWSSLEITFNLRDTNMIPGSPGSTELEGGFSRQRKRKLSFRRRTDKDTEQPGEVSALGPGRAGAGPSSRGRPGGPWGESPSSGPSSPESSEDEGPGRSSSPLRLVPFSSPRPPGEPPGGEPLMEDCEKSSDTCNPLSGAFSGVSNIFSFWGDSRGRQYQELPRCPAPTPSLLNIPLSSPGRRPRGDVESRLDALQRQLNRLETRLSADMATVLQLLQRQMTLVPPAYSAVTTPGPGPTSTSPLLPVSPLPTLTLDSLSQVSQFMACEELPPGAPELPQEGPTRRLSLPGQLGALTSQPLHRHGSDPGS
Chain of DNA dC->dU-editing enzyme APOBEC-3G (Homo sapiens) (Q9HC16 whole entry, looked up): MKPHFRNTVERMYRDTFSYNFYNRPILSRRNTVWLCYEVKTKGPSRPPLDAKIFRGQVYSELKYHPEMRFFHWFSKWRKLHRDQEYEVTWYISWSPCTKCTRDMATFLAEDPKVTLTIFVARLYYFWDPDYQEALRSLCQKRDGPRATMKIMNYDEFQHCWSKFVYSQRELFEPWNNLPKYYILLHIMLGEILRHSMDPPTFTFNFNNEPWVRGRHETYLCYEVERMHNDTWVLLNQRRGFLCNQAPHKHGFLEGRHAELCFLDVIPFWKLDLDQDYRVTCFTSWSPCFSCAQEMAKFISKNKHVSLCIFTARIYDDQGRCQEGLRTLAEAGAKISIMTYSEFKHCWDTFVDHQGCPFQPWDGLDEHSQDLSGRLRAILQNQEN
Chain of Ferritin light chain (Equus caballus) (P02791 2-175 limits assumed): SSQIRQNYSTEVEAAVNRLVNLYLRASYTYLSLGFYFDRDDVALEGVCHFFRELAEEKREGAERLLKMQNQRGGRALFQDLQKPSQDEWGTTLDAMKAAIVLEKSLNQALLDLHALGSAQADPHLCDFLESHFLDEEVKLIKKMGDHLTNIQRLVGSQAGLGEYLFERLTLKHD
Chain of M-phase phosphoprotein 8 (Homo sapiens) (Q99549 whole entry, looked up): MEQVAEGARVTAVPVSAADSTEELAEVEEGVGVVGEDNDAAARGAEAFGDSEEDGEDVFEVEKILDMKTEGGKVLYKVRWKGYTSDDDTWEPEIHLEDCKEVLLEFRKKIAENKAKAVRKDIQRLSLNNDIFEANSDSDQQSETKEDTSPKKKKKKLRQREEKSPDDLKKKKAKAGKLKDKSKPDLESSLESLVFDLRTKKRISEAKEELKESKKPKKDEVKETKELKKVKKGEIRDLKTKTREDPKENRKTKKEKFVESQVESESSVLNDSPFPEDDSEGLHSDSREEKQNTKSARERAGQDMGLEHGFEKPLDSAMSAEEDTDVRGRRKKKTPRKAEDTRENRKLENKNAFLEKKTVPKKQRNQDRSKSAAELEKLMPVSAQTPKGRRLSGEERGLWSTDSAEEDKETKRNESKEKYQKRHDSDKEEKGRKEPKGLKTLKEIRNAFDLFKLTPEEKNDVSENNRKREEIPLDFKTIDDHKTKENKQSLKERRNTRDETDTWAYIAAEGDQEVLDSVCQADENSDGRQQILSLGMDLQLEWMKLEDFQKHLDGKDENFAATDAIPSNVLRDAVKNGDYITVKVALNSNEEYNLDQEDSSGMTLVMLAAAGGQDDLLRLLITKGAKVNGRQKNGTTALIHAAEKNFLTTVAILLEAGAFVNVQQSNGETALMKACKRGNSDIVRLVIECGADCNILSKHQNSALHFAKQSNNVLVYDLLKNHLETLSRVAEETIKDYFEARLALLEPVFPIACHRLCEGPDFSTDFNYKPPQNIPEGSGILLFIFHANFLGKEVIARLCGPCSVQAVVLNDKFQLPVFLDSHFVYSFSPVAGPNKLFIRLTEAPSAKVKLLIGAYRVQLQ

`COC(=O)c1c(-c2cc(OC)c(OC)c(OC)c2)c2ccnc(OCc3ncccn3)c2c(=O)n1Cc1ccnc(C)c1`: the Potency in assay [1] was 3.98 µM (active); in [2], 4.47 µM (active); in assay [3] it was 2 µM (active); in [4], 4.47 µM (active); in [5], 2.51 µM (active); in assay [6] it was 2.82 µM (active). The Potency in assay [10] was 5.86 µM (active); in [11] it was 9.28 µM (active). Also, the compound was classed as inactive in [7], in assay [13], in assay [14], in [16] and in [17]. Further, the Potency result in assay [8], in assay [9], in assay [12], in [18], in assay [19] and in [20] was “inactive” in each case. In addition, the Potency result in [21] is “inactive”. For the same compound, in assay [15], the activation was 0.438%.

These data come from PubChem BioAssay (NCATS).
